In PubChem BioAssay (Tox21):
Results filed as inconclusive are left out. A number with no mark means an inactive call. Active and inactive are the calls of the source. Calls come from the whole dose curve; as a rule, active = well fitted activation curve with a large enough effect in the repeat runs; inconclusive = weak or mixed curves; inactive = flat fitted curve, though single readings scatter.

assay: A CellTox Green Cytotoxicity Assay to monitor cytotoxicity in HEK293 cells - 24 hour (AID 1224875); details: CellTox Green fluorescence; series mostly up to 76.8 µM; activity change: at the top concentration; note: nearly all actives have a fitted effect of over 45% in size
From the text: National Center for Advancing Translational Sciences [NCATS]
NIH Chemical Genomics Center [NCGC]
U.S. Environmental Protection Agency [EPA]
National Institutes of Environmental Health Sciences [NIEHS]
National Toxicology Program [NTP]
Cell-based models are critical for drug discovery. Determining the natural cytotoxic effects resulting from test compounds is an essential research activity. A CellTox Green Cytotoxicity Assay to monitor cytotoxicity in real time of continues cell culture during 40 hours of the compound treatment was used to screen Tox21 10K library compounds in Hek293 cells. CellTox Green Cytotoxicity Assay is a nonlytic, homogeneous, biofluorescent method to measure cytotoxicity in cell culture after experimental manipulation. The assay system uses a proprietary asymmetric cyanine dye that is excluded from viable cells but preferentially stains the dead cell's DNA. […] Viable cells produce no appreciable increases in fluorescence. Therefore, the fluorescence signal produced by the binding interaction with dead cell DNA is proportional to cytotoxicity.
The mixture of Hek293 cell suspension and reagents were dispensed at 600cells/6 ul/well in 1536-well tissue culture treated black solid bottom plates using a Multidrop dispenser. After the assay plates were incubated at a 37 C/5% CO2 incubator for 5 hours, 23 nL of compounds dissolved in DMSO, positive and negative controls was transferred to the assay plate by a pintool work station. The plates were incubated at 37 C for 40 hours. The fluorescence intensity were measured at 0h, 8h, 16h, 24h, 32h and 40h time points using ViewLux plate reader during compound treatment.
% is set by controls: 0 for no effect and ±100 for the full control effect; potency is the fitted concentration of half-maximal effect.

Row | Structure (SMILES) | activity change | Potency
1 | CCCC1CCOC(C)S1 (stereo not given) | 1.49% | 
2 | O=C(N[C@@H](Cc1ccccc1)[C@@H](O)C(=O)N1C[C@@H](O)[C@@H](O)C1)c1cc2cc(Cl)ccc2[nH]1 | 17.8% | 
3 | O=C1c2ccccc2C(=O)c2c1ccc(O)c2O | -2.4% [at 35.3 µM, active compounds read high] | 
4 | CO[C@@H]1[C@@H](O[C@@H]2O[C@H](C)[C@@H](O[C@H]3C[C@@](C)(O)[C@@H](O)[C@H](C)O3)[C@H](N(C)C)[C@H]2O)[C@@H](CC=O)C[C@@H](C)[C@@H](O[C@@H]2CC[C@H](N(C)C)[C@@H](C)O2)/C=C/C=C/C[C@@H](C)OC(=O)C[C@H]1OC(C)=O | 2.28% [at 35.3 µM, active compounds read high] | 
5 | O=C(O)c1ccc2cc(O)ccc2c1 | -2.42% | 
6 | C=C[Si](OCC)(OCC)OCC | -0.495% | 
7 | O=C(c1ccc(Cl)cc1)c1ccc(Cl)cc1 | -1.53% | 
8 | O=C(C1CCCCC1)N1CC(=O)N2CCCc3ccccc3C2C1 (stereo not given) | -2.34% [at 35.3 µM, active compounds read high] | 
9 | O=C(O)c1ccc(O)c(O)c1 | -7.65% | 
10 | NC(=O)c1ccccc1C(N)=O |  | 49.2 µM (active)
11 | CS(C)=O | 2.88% | 
12 | C=Cc1ccc(C=C)cc1 | -7.91% | 
13 | O=[N+]([O-])c1ccccc1CCO | -18.4% | 
14 | CC1(C)CC(O)CC(C)(C)N1[O] | 5.23% | 
15 | Cc1nc(C)c(C)nc1C | 2.92% | 
16 | Cc1ccc(NC=O)c(C)c1 | 11.2% | 
17 | OCCCO | -4.68% | 
18 | CCOC(C)OCC | -7.5% | 
19 | O=S(=O)(O)c1cc(Cl)c(Cl)cc1Cl | 6.12% | 
20 | O=Cc1ccc(Cl)c([N+](=O)[O-])c1 | -1.94% | 

Row | Structure (SMILES) | activity change | Potency
21 | O=C(O)c1ccccc1[N+](=O)[O-] | -0.193% | 
22 | CCCCCCCCCCCCN1CCOCC1 | 17.1% | 
23 | Clc1cc(Cl)c2c(c1)N=C1CCCCCN1C2 | -1.34% [at 35.3 µM, active compounds read high] | 
24 | Cc1ccc2ccccc2c1[N+](=O)[O-] | 10.6% | 
25 | NC(=O)c1ccccc1 | 1.22% | 
26 | c1ccc(-c2ccc(-c3ccccc3)cc2)cc1 | -5.55% [at 15.8 µM, active compounds read high] | 
27 | O=C(Cl)c1ccc(F)c(Cl)c1 | 0.904% | 
28 | COC=O | -10.8% [at 6.97 µM, active compounds read high] | 
29 | Nc1ccc(C(=O)Oc2ccccc2)c(O)c1 | 10.6% [at 35.3 µM, active compounds read high] | 
30 | CCCC(=O)OCCC(C)C | -0.551% | 
31 | Nc1ccc(-c2ccc(F)cc2)cc1 | -5.82% | 
32 | Cc1c(N=C=O)cccc1N=C=O | -0.625% | 
33 | CCCCOC(=O)CC#N | -10% | 
34 | CCc1ccc2c(c1)C(=O)c1ccccc1C2=O | -2.14% | 
35 | COc1ccc(/C=C/S(=O)(=O)NC(=O)c2ccc(C)cc2Cl)cc1 | -5.17% | 
36 | CCCCC(CC)COCCC#N (stereo not given) | 0.364% | 
37 | C1CCN(CN2CCCCC2)CC1 | 6.57% | 
38 | CCOc1cc(OCC)c(C(C)=O)cc1OCC | 3.58% | 
39 | CC(=O)S[C@H](C(=O)N[C@H]1Cc2ccccc2[C@H]2CCC[C@@H](C(=O)O)N2C1=O)C(C)C | -9.69% | 
40 | O=C(O)CNc1ccccc1 | -9.89% | 
